# Where “and” joins values, the source holds several entries; their conditions need not be identical. Equal entries are not always repeated. Where two headings read alike, the source gives them in different places.
# Experiments:
# SgK110 = settings: concentration: 1 μM, replicates: in singlicate; n = 1
# TAK1 = tested on: T1, TAK1; settings: concentration: 1 μM, replicates: in singlicate, n = 1
# T1 construct: gene MAP3K7
# TAOK1 = settings: concentration: 1 μM, replicates: in singlicate; n = 1
# TAOK2 = settings: concentration: 1 μM, replicates: in singlicate, n = 1
# TAOK3 = settings: concentration: 1 μM, replicates: in singlicate, n = 1
# TBK1 = settings: concentration: 1 μM, replicates: in singlicate, n = 1
# TEC = settings: concentration: 1 μM, replicates: in singlicate; n = 1
# TESK1 = settings: concentration: 1 μM, replicates: in singlicate, n = 1
# TGFBR1 = settings: concentration: 1 μM, replicates: in singlicate, n = 1
# TGFBR2 = settings: concentration: 1 μM, replicates: in singlicate; n = 1
# TIE1 = settings: concentration: 1 μM, replicates: in singlicate; n = 1
# TIE2 = tested on: T2, TIE2; settings: concentration: 1 μM, replicates: in singlicate, n = 1
# T2 construct: gene TEK
# TLK1 = settings: concentration: 1 μM, replicates: in singlicate, n = 1
# TLK2 = settings: concentration: 1 μM, replicates: in singlicate, n = 1
# TNIK = settings: concentration: 1 μM, replicates: in singlicate, n = 1
# TNK1 = settings: concentration: 1 μM, replicates: in singlicate, n = 1
# TNK2 = settings: concentration: 1 μM, replicates: in singlicate; n = 1
# TNNI3K = settings: concentration: 1 μM, replicates: in singlicate, n = 1
# TRKA = tested on: T3, TRKA; settings: concentration: 1 μM, replicates: in singlicate, n = 1
# T3 construct: gene NTRK1
# TRKB = settings: concentration: 1 μM, replicates: in singlicate, n = 1
# 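Further: KINOMEscan kinase panel screen.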
compound,measurement,setting,value
CCc1nc(-c2cccc(N(C)S(=O)(=O)c3ccccc3)c2)c(-c2ccnc(Nc3ccc(N4CCN(C(C)=O)CC4)nc3)n2)s1 [GSK1645895],%Inh,SgK110,0%
same,%Inh,TAK1,0%
same,%Inh,TAOK1,0%
same,%Inh,TAOK2,0%
same,%Inh,TAOK3,2%
same,%Inh,TBK1,27%
same,%Inh,TEC,7%
same,%Inh,TESK1,0%
same,%Inh,TGFBR1,17%
same,%Inh,TGFBR2,0%
same,%Inh,TIE1,5%
same,%Inh,TIE2,18%
same,%Inh,TLK1,26%
same,%Inh,TLK2,20%
same,%Inh,TNIK,4%
same,%Inh,TNK1,29%
same,%Inh,TNK2,3%
same,%Inh,TNNI3K,0%
same,%Inh,TRKA,0%
same,%Inh,TRKB,0%
Cl.Cn1ccc(-c2cccc(Nc3ccnc4cc(-c5nccs5)ccc34)c2)n1 [GW525701],%Inh,SgK110,19%
same,%Inh,TAK1,0%
same,%Inh,TAOK1,0%
same,%Inh,TAOK2,0%
same,%Inh,TAOK3,0%
same,%Inh,TBK1,17%
same,%Inh,TEC,17%
same,%Inh,TESK1,34%
same,%Inh,TGFBR1,12%
same,%Inh,TGFBR2,0%
same,%Inh,TIE1,0%
same,%Inh,TIE2,0%
same,%Inh,TLK1,13%
same,%Inh,TLK2,3%
same,%Inh,TNIK,50%
same,%Inh,TNK1,0%
same,%Inh,TNK2,33%
same,%Inh,TNNI3K,0%
same,%Inh,TRKA,0%
same,%Inh,TRKB,60%
CNc1nccc(-c2c(-c3ccc(F)cc3)ncn2C2CCN(C)CC2)n1 [SB-222903],%Inh,SgK110,36%
same,%Inh,TAK1,0%
same,%Inh,TAOK1,0%
same,%Inh,TAOK2,7%
same,%Inh,TAOK3,0%
same,%Inh,TBK1,1%
same,%Inh,TEC,10%
same,%Inh,TESK1,3%
same,%Inh,TGFBR1,24%
same,%Inh,TGFBR2,0%
same,%Inh,TIE1,0%
same,%Inh,TIE2,0%
same,%Inh,TLK1,0%
same,%Inh,TLK2,0%
same,%Inh,TNIK,21%
same,%Inh,TNK1,25%
same,%Inh,TNK2,0%
same,%Inh,TNNI3K,0%
same,%Inh,TRKA,20%
same,%Inh,TRKB,0%
COc1cc2ncnc(Nc3ccc(OCc4ccccc4Br)c(Cl)c3)c2cc1OC.Cl [GI261590],%Inh,SgK110,0%
same,%Inh,TAK1,0%
same,%Inh,TAOK1,0%
same,%Inh,TAOK2,0%
same,%Inh,TAOK3,0%
same,%Inh,TBK1,10%
same,%Inh,TEC,21%
same,%Inh,TESK1,33%
same,%Inh,TGFBR1,27%
same,%Inh,TGFBR2,0%
same,%Inh,TIE1,0%
same,%Inh,TIE2,3%
same,%Inh,TLK1,0%
same,%Inh,TLK2,0%
same,%Inh,TNIK,0%
same,%Inh,TNK1,0%
same,%Inh,TNK2,24%
same,%Inh,TNNI3K,5%
same,%Inh,TRKA,0%
same,%Inh,TRKB,19%
CCc1nc(-c2cccc(C)c2)c(-c2ccnc(NC(=O)c3ccccc3)c2)s1,%Inh,SgK110,18%
same,%Inh,TAK1,35%
same,%Inh,TAOK1,0%
same,%Inh,TAOK2,0%
same,%Inh,TAOK3,0%
same,%Inh,TBK1,10%
same,%Inh,TEC,18%
same,%Inh,TESK1,0%
same,%Inh,TGFBR1,32%
same,%Inh,TGFBR2,0%
same,%Inh,TIE1,0%
same,%Inh,TIE2,0%
same,%Inh,TLK1,13%
same,%Inh,TLK2,0%
same,%Inh,TNIK,62%
same,%Inh,TNK1,27%
same,%Inh,TNK2,9%
same,%Inh,TNNI3K,0%
same,%Inh,TRKA,17%
same,%Inh,TRKB,0%
O=C(Nc1ccccc1)Nc1ccc(Oc2ccc3nccn3n2)cc1,%Inh,SgK110,27%
same,%Inh,TAK1,0%
same,%Inh,TAOK1,0%
same,%Inh,TAOK2,5%
same,%Inh,TAOK3,0%
same,%Inh,TBK1,34%
same,%Inh,TEC,10%
same,%Inh,TESK1,11%
same,%Inh,TGFBR1,0%
same,%Inh,TGFBR2,27%
same,%Inh,TIE1,13%
same,%Inh,TIE2,46%
same,%Inh,TLK1,0%
same,%Inh,TLK2,0%
same,%Inh,TNIK,0%
same,%Inh,TNK1,43%
same,%Inh,TNK2,10%
same,%Inh,TNNI3K,82%
same,%Inh,TRKA,0%
same,%Inh,TRKB,0%
CC(C)(C)OC(=O)NC1CCCN(c2cc(-c3ccc4c(N)n[nH]c4c3)nc(N)n2)C1 (centres unmarked) [GSK2286096],%Inh,SgK110,0%
same,%Inh,TAK1,0%
same,%Inh,TAOK1,0%
same,%Inh,TAOK2,0%
same,%Inh,TAOK3,0%
same,%Inh,TBK1,74%
same,%Inh,TEC,5%
same,%Inh,TESK1,0%
same,%Inh,TGFBR1,0%
same,%Inh,TGFBR2,0%
same,%Inh,TIE1,0%
same,%Inh,TIE2,0%
same,%Inh,TLK1,0%
same,%Inh,TLK2,0%
same,%Inh,TNIK,0%
same,%Inh,TNK1,10%
same,%Inh,TNK2,13%
same,%Inh,TNNI3K,6%
same,%Inh,TRKA,0%
same,%Inh,TRKB,0%
c1ccc(-c2ccc3c(-c4ccnc(Nc5ccc6c(c5)OCCO6)n4)cnn3n2)cc1 [GW818941],%Inh,SgK110,0%
same,%Inh,TAK1,0%
same,%Inh,TAOK1,0%
same,%Inh,TAOK2,0%
same,%Inh,TAOK3,5%
same,%Inh,TBK1,22%
same,%Inh,TEC,0%
same,%Inh,TESK1,12%
same,%Inh,TGFBR1,11%
same,%Inh,TGFBR2,22%
same,%Inh,TIE1,22%
same,%Inh,TIE2,8%
same,%Inh,TLK1,0%
same,%Inh,TLK2,0%
same,%Inh,TNIK,1%
same,%Inh,TNK1,0%
same,%Inh,TNK2,12%
same,%Inh,TNNI3K,17%
same,%Inh,TRKA,34%
same,%Inh,TRKB,0%
O=C(Nc1ccccc1F)NC1CCN(c2ccnc(Nc3ccc(F)cc3)n2)C1 (centres unmarked) [GSK1379722],%Inh,SgK110,0%
same,%Inh,TAK1,0%
same,%Inh,TAOK1,0%
same,%Inh,TAOK2,0%
same,%Inh,TAOK3,0%
same,%Inh,TBK1,0%
same,%Inh,TEC,6%
same,%Inh,TESK1,16%
same,%Inh,TGFBR1,25%
same,%Inh,TGFBR2,0%
same,%Inh,TIE1,0%
same,%Inh,TIE2,0%
same,%Inh,TLK1,0%
same,%Inh,TLK2,0%
same,%Inh,TNIK,0%
same,%Inh,TNK1,0%
same,%Inh,TNK2,27%
same,%Inh,TNNI3K,0%
same,%Inh,TRKA,0%
same,%Inh,TRKB,32%
COc1ccc(-c2nc3n(c2-c2ccncc2)CCC3)cc1 [SKF-104493],%Inh,SgK110,0%
same,%Inh,TAK1; 1 µM,0% and 31%
same,%Inh,TAOK1,0%
same,%Inh,TAOK2; 1 µM,26% and 10%
same,%Inh,TAOK3; 1 µM,5% and 0%
same,%Inh,TBK1; 1 µM,13% and 17%
same,%Inh,TEC,0%
same,%Inh,TESK1; 1 µM,1% and 24%
same,%Inh,TGFBR1; 1 µM,37% and 31%
same,%Inh,TGFBR2,0%
same,%Inh,TIE1,0%
same,%Inh,TIE2; 1 µM,0% and 2%
same,%Inh,TLK1; 1 µM,7% and 0%
same,%Inh,TLK2; 1 µM,0% and 24%
same,%Inh,TNIK; 1 µM,0% and 11%
same,%Inh,TNK1; 1 µM,6% and 0%
same,%Inh,TNK2,0%
same,%Inh,TNNI3K; 1 µM,25% and 6%
same,%Inh,TRKA; 1 µM,0% and 32%
same,%Inh,TRKB; 1 µM,13% and 0%

# Reference: publication PMC5540273 (PLoS ONE, 2017)
